The list is not random: actives were taken first. Their share in the collection is about 1.5%.
IL2 activator = activators of IL-2; 360,000 compounds, 0.065% hits; activation, % (series mostly up to about 46 µM); IL-2 activation reporter assay, cell-based qHTS; stimulated with anti-CD3/CD4/CD28 beads; in transgenic mouse T cells; AID 652025; in the data active = activation above about 50%; inconclusive = mostly about 30% to 49%
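First, unstimulated transgenic mouse T cells were exposed to compound for 60 min. Next, anti-CD3/anti-CD4-coated beads with anti-CD28 were added. Finally, after 18 h at 37 degrees C, EGFP and DsRed were imaged.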
BRCA1 expr act = BRCA1 expression activation; MCF7-BRCA1-FFLuc reporter, luminescence, 48 h; response scale: scaled: vehicle 0%, 10 µM genistein 100%; Potency, µM (doses to about 46.1 µM), hits mostly activators; 380,000 compounds, 1.1% hits; also: nearly all actives have a fitted effect of over 80% in size
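MCF7 cells carrying a BRCA1-firefly luciferase reporter (2000 cells/well, phenol-red free MEM) were attached for 2 h at 37 °C, then given compounds for 48 h. Luminescence was read 15 min after luciferase reagent; activity normalized to genistein (10 microM) and DMSO.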
gsp antagonist = antagonists of gsp mutant (McCune-Albright syndrome); 340,000 compounds, 0.4% hits; Potency, µM (highest dose often 76.9 µM), actives largely listed as inhibitors; gsp-mutant cells, cAMP HTRF, 30 min; AID 624288; calls by dose curve; cell line not stated here;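 also: intracellular cAMP measured with PDE inhibitor Ro 20-1724 present during compound exposure; nearly all actives have a fitted effect of over 65% in size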
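HTRF cAMP measurement after 30 min RT detection following 30 min, 37C compound treatment alongside […] (added as 300 uM solution) in G418-selected cells seeded at 2000/well and grown 16–24 h.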
mIDH1 inhibitor = human IDH1 R132H inhibition | Potency, µM (doses to about 76.6 µM), usual class: inhibitors | IDH1-R132H enzyme, NADPH consumption, diaphorase/resazurin fluorescence | 390,000 compounds, 0.093% hits | O75874; also: nearly all actives have a fitted effect of over 65% in size
Target sequence (O75874 whole entry R132H, stated change not applied): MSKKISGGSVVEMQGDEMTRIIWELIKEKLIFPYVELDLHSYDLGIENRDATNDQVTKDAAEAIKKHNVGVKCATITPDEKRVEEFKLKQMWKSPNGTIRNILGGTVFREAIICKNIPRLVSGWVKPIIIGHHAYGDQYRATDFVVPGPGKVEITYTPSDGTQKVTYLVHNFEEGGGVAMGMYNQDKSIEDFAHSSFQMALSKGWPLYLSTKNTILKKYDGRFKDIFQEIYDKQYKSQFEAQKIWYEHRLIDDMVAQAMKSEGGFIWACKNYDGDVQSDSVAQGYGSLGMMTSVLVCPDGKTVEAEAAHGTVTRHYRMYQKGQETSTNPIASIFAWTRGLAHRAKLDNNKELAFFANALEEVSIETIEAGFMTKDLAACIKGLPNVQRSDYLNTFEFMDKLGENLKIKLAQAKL
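IDH1-R132H (0.5 ug/mL dispensed) in pH 7.5 Tris buffer was preincubated 30 min with compound, then given a substrate mix of 0.016 mM NADPH and 2 mM alpha-KG for 80 min at room temperature; remaining NADPH was read by diaphorase/resazurin fluorescence.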
gsp agonist = activates gsp, the McCune-Albright syndrome mutation; gsp mutant cells, cAMP HTRF, 30 min; Potency, µM (doses to about 76.9 µM), most hits filed as activators; 340,000 compounds, 0.13% hits; active = well fitted activation curve with a large enough effect; inconclusive = small, poorly fitted or top-dose-only effect, or another doubt; inactive = no such curve, though single readings can be large or run the other way; cell line not stated here;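 also: phosphodiesterase inhibitor Ro 20-1724 added with compounds to block cAMP breakdown; nearly all actives have a fitted effect of over 60% in size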
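Cells in DMEM/10% FBS with G418 were pretreated with compounds in DMSO plus […] (300 uM stock) for 30 min at 37C. cAMP was measured by HTRF (cAMP-d2 plus anti-cAMP antibody-K) after 30 min at room temperature.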
Resorufin autofl = interferes with resorufin fluorescence in IDH1 counter-screen. inhibition of signal, % at 51.2 µM. 750 tested, under 10 active. AID 623980. Resorufin detection reagent fluorescence interference, cell-free. shares compounds with mIDH1 inhibitor
WT IDH1 inh = wild-type IDH1 (human) inhibition counterscreen | 750 compounds, 9% hits | WT IDH1 enzyme, NADPH diaphorase/resazurin fluorescence | shares compounds with mIDH1 inhibitor | Potency, µM (top dose mostly 115 µM), most hits filed as inhibitors; also: nearly all actives have a fitted effect of over 55% in size
Target sequence (O75874 whole entry, looked up): as the sequence (O75874 whole entry R132H, stated change not applied) above, with H132R counted along it
IDH1 R132H conf = inhibits human mutant IDH1 enzyme in cherrypick confirmation; shares compounds with mIDH1 inhibitor; IDH1 R132H enzyme, NADPH diaphorase/resazurin fluorescence; Potency, µM (highest dose often 76.6 µM), usual class: inhibitors; 750 compounds, 83% hits; also: nearly all actives have a fitted effect of over 50% in size
Hits are given with their value; 0 = inactive; ? = inconclusive; - = no result given; [ ] = another dose, or the depositor's remark. Unless noted, calls follow the shape of the dose curve; as a rule, active = well fitted curve in the direction sought with a large enough effect; inconclusive = small, poorly fitted or top-dose-only effect, or another doubt; inactive = no such curve, though single readings can be large; an effect the other way counts as inactive or inconclusive.

SMILES | IL2 activator | BRCA1 expr act | gsp antagonist | mIDH1 inhibitor | gsp agonist | Resorufin autofl | WT IDH1 inh | IDH1 R132H conf
CCn1c(/C=C/c2c[nH]c3ccccc23)nc2ccccc2c1=O | 0 | ? | 0 | 0 | 0[15.4 µM] | - | - | -
CCC(CC)C(=O)Nc1ccc2nc(SCC(=O)N3CCCC3)sc2c1 | - | - | - | 0 | - | - | - | -
O=C(COc1ccccc1/C=C\c1[nH]c(=O)[nH]c(=O)c1[N+](=O)[O-])Nc1ccccc1 | 0 | 0 | 0 | 41.4µM | 0 | 0 | ? | 39.8µM
CCc1ccc(N(C(=O)c2ccco2)C(C(=O)NC2CCCC2)c2ccco2)cc1 (configuration not stated) | 0 | 0 | 0 | ? | 0 | 0 | 0 | 40µM
COc1ccc(NC(=O)C(NS(=O)(=O)c2cccc3nsnc23)C(C)C)cc1 (configuration not stated) | - | - | - | 0 | - | - | - | -
COc1ccc(-c2cc3nc[nH]c(=O)c3s2)cc1 | 0 | 0 | 0 | 0 | 0 | - | - | -
COc1c(OC(C)=O)ccc(/C=C/c2ccc3cccc(OC)c3n2)c1[N+](=O)[O-] | 0 | 0 | 0 | ? | 0 | - | - | -
CCOCC(=O)Nc1nc2ccc(OCC)cc2s1 | 0 | ? | 0 | 0 | 0 | - | - | -
COc1ccc(OC)c(NC(=O)CN2C(=O)CCc3cc(S(=O)(=O)N4CCCCC4)ccc32)c1 | - | 0 | - | 0 | - | - | - | -
CCOc1ccc(-c2nc(CSc3nnc(N)s3)cs2)cc1OC | 0 | 0 | 0 | 0 | 0 | - | - | -
COc1ccc(OC)c(-c2csc(NC(=O)C3COc4ccccc4O3)n2)c1 (configuration not stated) | 0 | 0 | 0 | 0 | 0 | - | - | -
Cc1noc(NS(=O)(=O)c2ccc(NS(=O)(=O)c3ccc(C(C)(C)C)cc3)cc2)c1C | 0 | 0 | - | 39.8µM | 0 | 0 | 0 | 11.2µM
Cc1ccc(NC(=O)Cn2cc(C(=O)c3ccco3)c3ccccc32)cc1C | - | - | - | 0 | - | - | - | -
O=C(NCc1cccc(F)c1)c1cccc(NC(=O)c2nsc3ccccc23)c1 | - | - | - | 0 | - | - | - | -
Cc1c(CNC2CCCCC2)c(C(=O)O)c(C)n1Cc1c(F)cccc1Cl | - | - | - | 0 | - | - | - | -
O=C(CSc1ncccn1)N1CCCc2ccccc21 | 0 | 0 | - | 0 | 0[15.4 µM] | - | - | -
Cc1ccc(NC(=O)CSCC(=O)N(CCC(C)C)c2c(N)n(Cc3ccccc3)c(=O)[nH]c2=O)cc1 | 0 | 0 | 0 | 0 | 0 | - | - | -
COc1ccc(Cl)cc1CNCCSc1nnnn1-c1ccccc1 | - | - | - | 0 | - | - | - | -
CC(=O)c1cccc(N(C(=O)c2ccco2)C(C(=O)NC2CCCCC2)c2ccc(C)o2)c1 (configuration not stated) | 0 | 0 | 0 | ? | 0[15.4 µM] | 0 | 0 | 40µM
COc1ccc(C2CC2/C(=N/O)c2ccccn2)cc1 (configuration not stated) | 0 | 0 | 0 | 0 | 0[15.4 µM] | - | - | -
CCOC(=O)CSC1=C(C#N)C(c2ccccc2OCC)C(C#N)C(=O)N1 (configuration not stated) | 0 | 0 | 0 | 46µM | ? | 0 | 0 | 50µM
CCOC(=O)C1=C(C)N(C[C@@H]2CC[C@@H](Cc3ccc4cc(OC)ccc4c3)O2)C(=O)NC1c1ccc(OC)cc1 (some centres not stated) | 0 | 0 | 0 | 0 | - | - | - | -
CCOc1ccc(CCN2C(=O)C(=O)N([C@@H](Cc3ccc(O)cc3)CN3CCC[C@@H]3CN3C(=O)C(=O)NC[C@@H]3Cc3ccccc3)C[C@@H]2Cc2ccccc2)cc1 | 0 | 0 | 0 | 32µM | - | 0 | 0 | 10µM
O=C1c2[nH]nc(-c3ccc(F)cc3)c2C(c2ccccc2F)N1c1ccccc1 (configuration not stated) | - | - | - | ? | - | 0 | 0 | ?
COc1cc(OC)c(NC(=O)c2cnn(-c3ccccc3)c2-n2cccc2)cc1Cl | - | - | - | 40µM | - | 0 | 0 | 7.1µM
CC1(C)C=Cc2c(c3c(c4c(=O)c(-c5ccc(O)cc5)coc24)OC(C)(C)CC3)O1 | 0 | 0 | ? | 40µM | - | 0 | 0 | 25µM
CCOC(=O)c1ccc(N2C(=O)c3[nH]nc(-c4ccccc4)c3C2c2cccs2)cc1 (configuration not stated) | - | - | - | ? | - | 0 | 0 | 0
